Experimental data: the supplement of paper PMC11006884
About 6,500 targets were measured; listed, in parts, are those with a hit and a random draw of the rest. About 2% of all pairs of compound and target were hits. A number with no mark means an inactive call.

Compound: COC(=O)C#Cc1ccccc1 [methyl 3-phenylpropiolate]
Assay: log2 ratio of iodoacetamide-alkyne labeling of the cysteine site, DMSO over compound (competition); higher = stronger covalent engagement of the cysteine by the compound, active = 1 or more
Details: 500 µM; treatment time 1 h; system: HEK293T cell lysate
Method in brief: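 After 1 h at ambient temperature with vehicle or electrophile (500 µM), HEK293T lysate (2 mg/mL) was labelled for 1 h with iodoacetamide alkyne and clicked to sCIP-TMT reagents. Pooled samples were trypsin-digested overnight at 37 °C, streptavidin-enriched, acid-eluted and analysed by Orbitrap Eclipse LC-MS/MS with FAIMS, then quantified in FragPipe over three replicates with duplicate channels. A cysteine's log2 competition ratio is its mean control-channel over mean compound-channel reporter intensity. Cysteines quantified in only one replicate were not included.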

Chain of UniProt Q9BYI3 (Q9BYI3 whole entry): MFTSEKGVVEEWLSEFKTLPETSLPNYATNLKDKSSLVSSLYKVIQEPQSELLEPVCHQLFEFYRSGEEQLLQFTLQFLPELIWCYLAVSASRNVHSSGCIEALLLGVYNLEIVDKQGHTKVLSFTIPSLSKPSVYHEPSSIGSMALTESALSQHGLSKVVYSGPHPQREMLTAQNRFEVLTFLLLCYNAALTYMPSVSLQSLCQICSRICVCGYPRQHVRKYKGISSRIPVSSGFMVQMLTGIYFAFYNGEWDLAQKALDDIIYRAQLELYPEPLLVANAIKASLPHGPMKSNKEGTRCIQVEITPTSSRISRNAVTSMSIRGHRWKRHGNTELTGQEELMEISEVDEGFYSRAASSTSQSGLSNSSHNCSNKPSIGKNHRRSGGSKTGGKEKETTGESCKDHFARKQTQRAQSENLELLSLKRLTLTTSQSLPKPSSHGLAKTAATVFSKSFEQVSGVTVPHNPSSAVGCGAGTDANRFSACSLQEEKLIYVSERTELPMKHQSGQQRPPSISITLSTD
Chain of UniProt Q9ULI3 (Q9ULI3 whole entry): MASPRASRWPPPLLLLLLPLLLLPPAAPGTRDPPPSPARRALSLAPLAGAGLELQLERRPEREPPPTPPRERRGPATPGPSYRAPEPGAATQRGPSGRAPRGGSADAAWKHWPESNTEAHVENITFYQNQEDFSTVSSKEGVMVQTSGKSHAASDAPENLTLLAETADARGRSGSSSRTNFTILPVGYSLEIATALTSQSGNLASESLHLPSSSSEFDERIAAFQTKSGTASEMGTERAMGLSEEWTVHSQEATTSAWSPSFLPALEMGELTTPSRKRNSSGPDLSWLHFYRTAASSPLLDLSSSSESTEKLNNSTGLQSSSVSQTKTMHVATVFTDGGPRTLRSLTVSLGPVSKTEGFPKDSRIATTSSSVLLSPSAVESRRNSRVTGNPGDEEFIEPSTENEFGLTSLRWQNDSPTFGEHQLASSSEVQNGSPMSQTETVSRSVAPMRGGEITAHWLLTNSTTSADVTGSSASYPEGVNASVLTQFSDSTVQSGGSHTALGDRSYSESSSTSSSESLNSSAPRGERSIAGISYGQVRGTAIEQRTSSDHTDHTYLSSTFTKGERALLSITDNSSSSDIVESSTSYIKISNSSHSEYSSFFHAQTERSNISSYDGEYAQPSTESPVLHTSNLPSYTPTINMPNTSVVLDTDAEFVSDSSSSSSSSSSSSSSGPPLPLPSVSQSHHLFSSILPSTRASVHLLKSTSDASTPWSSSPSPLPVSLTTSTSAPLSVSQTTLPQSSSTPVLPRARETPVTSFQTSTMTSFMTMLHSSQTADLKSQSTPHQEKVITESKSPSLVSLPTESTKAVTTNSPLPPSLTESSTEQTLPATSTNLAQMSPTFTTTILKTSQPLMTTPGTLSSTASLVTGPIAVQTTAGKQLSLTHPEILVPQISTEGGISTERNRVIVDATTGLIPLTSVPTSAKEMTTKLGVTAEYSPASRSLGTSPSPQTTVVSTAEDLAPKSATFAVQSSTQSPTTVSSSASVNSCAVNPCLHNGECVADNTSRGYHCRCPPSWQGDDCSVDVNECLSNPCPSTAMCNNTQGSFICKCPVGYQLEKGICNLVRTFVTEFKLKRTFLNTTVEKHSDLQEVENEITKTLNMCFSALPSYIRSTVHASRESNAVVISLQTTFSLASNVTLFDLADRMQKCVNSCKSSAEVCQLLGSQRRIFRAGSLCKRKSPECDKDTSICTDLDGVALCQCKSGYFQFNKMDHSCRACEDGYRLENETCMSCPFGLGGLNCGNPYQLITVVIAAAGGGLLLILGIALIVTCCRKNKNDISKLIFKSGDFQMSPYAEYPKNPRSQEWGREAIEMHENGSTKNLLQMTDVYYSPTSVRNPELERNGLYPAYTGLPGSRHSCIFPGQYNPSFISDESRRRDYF
Chain of UniProt Q9H9A6 (Q9H9A6 whole entry, looked up): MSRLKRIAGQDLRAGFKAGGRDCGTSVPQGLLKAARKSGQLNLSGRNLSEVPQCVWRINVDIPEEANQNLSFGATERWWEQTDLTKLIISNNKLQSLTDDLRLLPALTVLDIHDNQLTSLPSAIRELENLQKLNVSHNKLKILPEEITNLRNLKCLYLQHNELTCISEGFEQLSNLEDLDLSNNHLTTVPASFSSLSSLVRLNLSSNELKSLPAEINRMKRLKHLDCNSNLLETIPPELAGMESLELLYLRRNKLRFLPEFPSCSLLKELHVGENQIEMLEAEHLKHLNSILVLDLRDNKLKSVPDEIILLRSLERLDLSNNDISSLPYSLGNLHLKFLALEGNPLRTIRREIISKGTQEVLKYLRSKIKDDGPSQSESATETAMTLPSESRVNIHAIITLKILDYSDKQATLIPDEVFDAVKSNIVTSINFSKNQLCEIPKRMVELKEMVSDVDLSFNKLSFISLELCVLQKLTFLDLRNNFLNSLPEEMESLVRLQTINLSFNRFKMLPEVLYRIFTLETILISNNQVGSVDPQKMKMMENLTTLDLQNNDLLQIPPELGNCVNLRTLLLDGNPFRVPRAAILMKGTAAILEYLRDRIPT
Chain of UniProt Q9BWD1 (Q9BWD1 whole entry, looked up): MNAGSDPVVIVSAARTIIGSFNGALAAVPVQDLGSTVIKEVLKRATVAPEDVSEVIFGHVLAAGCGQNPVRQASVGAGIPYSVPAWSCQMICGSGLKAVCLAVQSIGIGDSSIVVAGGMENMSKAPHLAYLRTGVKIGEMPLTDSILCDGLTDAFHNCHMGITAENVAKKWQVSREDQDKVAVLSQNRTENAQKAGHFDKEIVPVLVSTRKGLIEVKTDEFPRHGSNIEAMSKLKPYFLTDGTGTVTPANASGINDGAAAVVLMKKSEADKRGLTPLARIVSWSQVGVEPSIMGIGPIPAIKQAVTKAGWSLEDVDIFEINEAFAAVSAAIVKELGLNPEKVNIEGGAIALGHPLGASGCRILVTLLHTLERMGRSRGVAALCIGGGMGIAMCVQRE
Chain of UniProt Q9UPN9 (Q9UPN9 whole entry, looked up): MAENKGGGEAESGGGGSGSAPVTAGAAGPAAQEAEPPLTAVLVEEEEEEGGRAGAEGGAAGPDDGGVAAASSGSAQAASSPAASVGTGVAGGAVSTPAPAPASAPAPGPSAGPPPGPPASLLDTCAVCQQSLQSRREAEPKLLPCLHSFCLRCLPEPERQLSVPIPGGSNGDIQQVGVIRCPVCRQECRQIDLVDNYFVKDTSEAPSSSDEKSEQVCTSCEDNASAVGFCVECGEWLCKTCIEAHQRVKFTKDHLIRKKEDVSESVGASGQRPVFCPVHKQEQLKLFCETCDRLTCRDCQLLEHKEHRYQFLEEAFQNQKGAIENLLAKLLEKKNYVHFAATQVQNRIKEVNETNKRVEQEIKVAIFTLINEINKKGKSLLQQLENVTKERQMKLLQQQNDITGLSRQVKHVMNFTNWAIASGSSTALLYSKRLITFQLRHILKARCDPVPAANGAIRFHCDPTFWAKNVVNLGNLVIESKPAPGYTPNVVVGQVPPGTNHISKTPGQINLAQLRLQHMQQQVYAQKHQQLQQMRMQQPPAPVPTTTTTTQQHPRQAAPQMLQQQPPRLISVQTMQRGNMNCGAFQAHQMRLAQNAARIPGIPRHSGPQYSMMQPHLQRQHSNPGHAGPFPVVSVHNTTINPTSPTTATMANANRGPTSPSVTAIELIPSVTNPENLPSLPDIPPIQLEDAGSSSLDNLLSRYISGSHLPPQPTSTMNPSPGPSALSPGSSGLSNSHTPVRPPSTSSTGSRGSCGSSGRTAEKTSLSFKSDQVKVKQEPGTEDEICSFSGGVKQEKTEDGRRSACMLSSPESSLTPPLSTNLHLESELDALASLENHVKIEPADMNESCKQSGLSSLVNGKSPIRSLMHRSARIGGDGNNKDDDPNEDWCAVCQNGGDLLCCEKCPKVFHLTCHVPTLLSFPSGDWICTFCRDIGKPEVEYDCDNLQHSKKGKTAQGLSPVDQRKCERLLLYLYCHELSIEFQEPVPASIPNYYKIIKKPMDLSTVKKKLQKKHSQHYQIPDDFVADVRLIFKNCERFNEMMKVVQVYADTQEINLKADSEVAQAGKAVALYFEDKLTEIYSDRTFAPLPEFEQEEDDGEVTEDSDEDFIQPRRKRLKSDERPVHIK
Chain of UniProt Q9UEY8 (Q9UEY8 whole entry): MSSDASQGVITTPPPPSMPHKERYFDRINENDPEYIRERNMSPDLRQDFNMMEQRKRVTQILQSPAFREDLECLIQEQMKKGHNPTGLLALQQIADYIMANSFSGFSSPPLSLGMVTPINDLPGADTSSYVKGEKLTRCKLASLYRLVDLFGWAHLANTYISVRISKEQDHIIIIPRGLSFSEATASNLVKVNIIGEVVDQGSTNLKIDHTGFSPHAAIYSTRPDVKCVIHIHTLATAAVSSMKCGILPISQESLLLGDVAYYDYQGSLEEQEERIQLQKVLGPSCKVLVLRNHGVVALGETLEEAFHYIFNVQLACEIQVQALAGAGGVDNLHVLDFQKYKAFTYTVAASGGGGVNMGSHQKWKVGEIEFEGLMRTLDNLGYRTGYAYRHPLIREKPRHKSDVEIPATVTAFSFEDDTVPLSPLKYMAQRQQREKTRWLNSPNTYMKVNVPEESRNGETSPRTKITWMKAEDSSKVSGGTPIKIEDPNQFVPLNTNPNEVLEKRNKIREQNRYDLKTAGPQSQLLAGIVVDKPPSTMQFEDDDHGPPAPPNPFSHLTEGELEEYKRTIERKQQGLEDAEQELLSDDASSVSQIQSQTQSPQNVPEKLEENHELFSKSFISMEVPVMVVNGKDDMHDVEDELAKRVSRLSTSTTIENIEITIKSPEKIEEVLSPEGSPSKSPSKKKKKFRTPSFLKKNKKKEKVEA
Chain of UniProt Q9NQR4 (Q9NQR4 whole entry, looked up): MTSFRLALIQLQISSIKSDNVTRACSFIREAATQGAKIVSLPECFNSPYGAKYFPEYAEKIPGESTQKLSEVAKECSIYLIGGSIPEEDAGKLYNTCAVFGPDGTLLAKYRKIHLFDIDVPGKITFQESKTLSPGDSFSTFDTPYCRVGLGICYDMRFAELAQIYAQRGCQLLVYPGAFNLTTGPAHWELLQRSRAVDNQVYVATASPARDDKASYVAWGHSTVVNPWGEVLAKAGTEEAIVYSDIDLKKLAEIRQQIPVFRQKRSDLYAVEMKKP

| Target | log2 ratio of iodoacetamide-alkyne labeling |
| --- | --- |
| TRIM33 C153 (UniProt Q9UPN9) | 0.274 |
| GNL3 C234 (UniProt Q9BVP2) | 0.259 |
| NAT10 C486 (UniProt Q9H0A0) | 0.0616 |
| TES C196 (UniProt Q9UGI8) | 0.308 |
| OPA3 C164 (UniProt Q9H6K4) | 0.331 |
| FAM120A C892 (UniProt Q9NZB2) | 1.45 (active) |
| HECTD1 C1368 (UniProt Q9ULT8) | 0.751 |
| ADD3 C73 (UniProt Q9UEY8) | 0.00986 |
| KCTD3 C606 (UniProt Q9Y597) | 1.08 (active) |
| RCC2 C428 (UniProt Q9P258) | 0.696 |
| HOOK1 C432 (UniProt Q9UJC3) | 0.385 |
| FAM83D C15 (UniProt Q9H4H8) | 1.11 (active) |
| RABGAP1 C1026 (UniProt Q9Y3P9) | -0.252 |
| LANCL2 C49 (UniProt Q9NS86) | -0.064 |
| ANKFY1 C460 (UniProt Q9P2R3) | 1.44 (active) |
| MDN1 C43 (UniProt Q9NU22) | 1.32 (active) |
| UBE2O C598 (UniProt Q9C0C9) | 0.166 |
| STUB1 C199 (UniProt Q9UNE7) | 0.493 |
| ACAT2 C360 (UniProt Q9BWD1) | -0.0247 |
| SAP30BP C127 (UniProt Q9UHR5) | 1.3 (active) |

| Target | log2 ratio of iodoacetamide-alkyne labeling |
| --- | --- |
| UniProt Q9NUQ3_C56 | 1.97 (active) |
| MDN1 C3492 (UniProt Q9NU22) | 0.35 |
| KIF3A C621 (UniProt Q9Y496) | 0.962 |
| UniProt Q9P2P1_C1222 | 0.312 |
| NIT2 C146 (UniProt Q9NQR4) | 0.119 |
| BRD7 C338 (UniProt Q9NPI1) | 1.01 (active) |
| UniProt Q9NWY4_C17 | 0.873 |
| SPATA5L1 C309 (UniProt Q9BVQ7) | 1.11 (active) |
| PPME1 C386 (UniProt Q9Y570) | 1.48 (active) |
| UniProt Q9BVS4_C449 | 1.18 (active) |
| LRRC40 C227 (UniProt Q9H9A6) | 0.34 |
| NFU1 C210 (UniProt Q9UMS0) | 1.06 (active) |
| RPRD1B C234 (UniProt Q9NQG5) | 0.513 |
| UniProt Q9Y312_C156 | 0.41 |
| UniProt Q9Y520_C223 | 0.239 |
| UniProt Q9NRP4_C80 | 0.483 |
| RNPEP C181 (UniProt Q9H4A4) | 0.0149 |
| HEG1 C1360 (UniProt Q9ULI3) | 1.36 (active) |
| FAM126A C300 (UniProt Q9BYI3) | 0.174 |
